What all share (assay): NCI-60 one-dose screen, 48 h (100 = growth as untreated, 0 = no growth, -100 = all killed)
What all share (settings): 10 µM

Assay [1] relates to SN12C renal.
The test system of assay [2] is UO-31 renal.
For assay [3], the system named is TK-10 renal.
Assay [4] concerns ACHN renal.
The subject of assay [5] is CAKI-1 renal.
Assay [6] deals with A498 renal.
For assay [7], the system named is CCRF-CEM leukemia.
Assay [8] deals with SR leukemia.
Assay [9] has as its system MOLT-4 leukemia.

Compounds without any hit were thinned out: in the full panel of roughly 83,000, 20% have a hit.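 96-well plates, one dose, 48 hours. Percent growth reported; active if below 10.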 Values without a mark were called inactive. Calls of active or inactive are those of the source.

Consider `Cc1cc(=O)n2nnc3c4ccccc4ccc3n12`, for which the growth was 37.2% in assay [1]; 46.8% in assay [2]; 74.1% in assay [3]; 78.1% in [4]; 67.8% in assay [5]; 108% in assay [6]. For the same compound, the growth in [7] was 23.4%; in assay [8], 9.54% (active).
As for `COc1ccc(-c2nn(-c3cccc(NC(=O)c4ccc(Cl)c(Cl)c4)c3)cc2-c2ccncc2)cc1Cl`, the growth in [1] was 86.7%; in assay [2] it was 47.6%; in [3], 85%; in assay [4], 78.8%; in [5] it was 73.1%; in assay [6], 54.7%. The growth is 61.7% in assay [7], 62.7% in assay [9] and 24.3% in assay [8].
Turning to `COc1ccc(/C=C2/CN(C(=O)c3ccc(C)cc3)C/C(=C\c3ccc(OC)cc3)C2=O)cc1`, the growth was 90.7% in assay [1]; 58.5% in assay [2]; 113% in assay [3]; 92% in [4]; 85.2% in assay [5]; 89.4% in assay [6]. Besides, the values for the growth in [7], in [9] and in [8] were 71.3%, 69.3% and 12.8%, respectively.
Turning to `COc1ccc(-c2nc3sc(C4CC4)nn3c2/C=C2/C(=O)Nc3ccc(OC)cc32)cc1`, the growth in assay [1] was 91.9%; in assay [2], 75.6%; in assay [3], 95.8%; in assay [4] it was 78%; in [5], 78.8%; in assay [6] it was 49.4%. The growth in assay [7] is 75.8%; in [8], 26.5%.
Take `COc1ccc(Nc2ccnc(NCCNc3ccnc4cc(Cl)ccc34)n2)cc1`: the growth in assay [1] was 57.7%; in [2], 44.8%; in assay [3] it was 71.6%; in [4], 57.3%; in assay [5], 60.6%; in assay [6], 37.3%. In addition, in assay [9], the growth is 18%.
As to `CCOC(=O)N1C=CC2C=CC1C1C=CC=CC2N1C(=O)OCC` (stereo unspecified), the growth was 99.3% in assay [1]; 83.4% in [2]; 111% in [3]; 101% in [4]; 84.5% in [5]; 89.7% in [6]. Besides, in assay [9], the growth is 95.5%.
As for `COc1cccc(NC(=O)c2sc3nc4c(cc3c2N)C(O)CCC4)c1` (stereo unspecified), the growth in assay [1] is 30.3%; in assay [2] it was 40.3%; in assay [3], 79.8%; in [4] it was 42%; in assay [5], 34.4%; in [6] it was -7.35% (active). For the same compound, the growth in assay [7] is 11.2%; in assay [9] it was 6.41% (active); in [8], 0.382% (active).
For the compound `CSC1=NCCCC1`, the growth was 110% in assay [1]; 86.8% in assay [2]; 125% in [3]; 102% in assay [4]; 115% in [5]; 106% in assay [6]. In assay [9], the growth is 108%.
In the case of `O=C1/C(=C/c2ccc([N+](=O)[O-])o2)Oc2ccccc21`, the growth was -2.18% (active) in assay [1]; -61.5% (active) in [2]; -55.8% (active) in assay [3]; -9.64% (active) in assay [4]; -4.42% (active) in assay [5]; 70.3% in [6]. Also, the growth is -1.87% (active) in assay [7] and 9.39% (active) in assay [8].
Take `COc1cc(-c2cc(/C=C3\C(=O)Nc4cc(Cl)ccc43)[nH]n2)cc(OC)c1OC`: the growth is 12.1% in [1]; 30.4% in assay [2]; 60.9% in assay [3]; 58% in assay [4]; 38.8% in assay [5]; 50.4% in assay [6]. The growth is 13.2% in assay [7], 13.5% in assay [9] and 16.8% in assay [8].
As for `c1ccc(CSc2nnc3c4c5c(sc4nc(-c4cccnc4)n23)CCCCCC5)cc1`, the growth in assay [1] is 56.5%; in assay [2], 94.8%; in [3], 72.2%; in [4], 73.7%; in [5], 71.6%; in assay [6], 58.5%. Besides, the growth was 25.2% in [7] and 46.5% in assay [8].
With `Nc1nc(N=Nc2ccc(O)cc2)cc(=O)[nH]1`, the growth was 101% in assay [1]; 93.6% in [2]; 120% in assay [3]; 105% in assay [4]; 91.4% in assay [5]; 97.5% in assay [7]. Besides, the growth in [9] was 104%; in assay [8], 94.3%.
For `CC/C(=C(/c1ccc(OCCN(C)C)cc1)c1ccc(OC(=O)CCCCCCCCC(=O)c2c(C)[nH]c(/C=C3\N=C(c4ccc[nH]4)C=C3OC)c2C)cc1)c1ccccc1`, the growth in assay [1] was 74.7%; in assay [2], 62.2%; in assay [3], 98%; in assay [4] it was 87.6%; in assay [5] it was 47.1%; in [7] it was 23.5%. In addition, the growth in assay [9] is 36.2%; in assay [8], 47.8%.
As to `Cc1cc(Cl)nc(N(CCCNc2ccnc3cc(Cl)ccc23)Cc2cccs2)n1`, the growth in assay [1] is 33%; in assay [2], 5.57% (active); in [3] it was 28.4%; in assay [4], 25.8%; in assay [6], 19.6%; in assay [7] it was 2.62% (active). Also, the growth is -17.6% (active) in assay [9] and -21.3% (active) in assay [8].
In the case of `Cc1cc(N(CCCNc2ccnc3cc(Cl)ccc23)Cc2ccc3c(c2)OCO3)nc(N2CCCCC2)n1`, the growth in assay [1] is 23.4%; in assay [2], -61.9% (active); in [3], -35.3% (active); in assay [4] it was -37.7% (active); in assay [6], -18.8% (active); in assay [7], -5.28% (active). In addition, the figures for the growth in assay [9] and in assay [8] were -27.1% (active) and -41.7% (active), respectively.
